SMILES strings stand for the structures. About 83,000 compounds went through this panel and 20% of them were active in at least one assay; those are over-represented in the sample as a whole.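 Values shown are percent growth following 48 h exposure of cells in 96-well plates to a single concentration of compound; below 10 was considered active.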 A number with no mark means an inactive call. Activity calls are given as the source filed them.

Data on 14 molecules can be found in PubChem BioAssay (NCI).

Among the test systems are RPMI-8226 leukemia; OVCAR-8 ovarian; OVCAR-5 ovarian; OVCAR-4 ovarian; SK-OV-3 ovarian; IGROV1 ovarian; OVCAR-3 ovarian; HS 578T breast; NCI/ADR-RES ovarian.
Holding throughout (assay): NCI-60 one-dose screen, 48 h (100 = growth as untreated, 0 = no growth, -100 = all killed)
Holding throughout (conditions): 10 µM

For the molecule `Cc1cc2c(c(O)c1Br)-c1ncoc1C(=O)[C@]1(C)CC[C@H](C(C)C)[C@H]21`, the growth in the test on RPMI-8226 leukemia was 4.28% (active); in the test on OVCAR-8 ovarian it was 32.6%; in the test on OVCAR-5 ovarian, 73.2%; in the test on OVCAR-4 ovarian, 52.4%; in the test on SK-OV-3 ovarian, 57%; with IGROV1 ovarian it was 52.2%. Besides, the growth is 18.2% in the test on OVCAR-3 ovarian, 54.7% in the test on HS 578T breast and 27.8% in the test with NCI/ADR-RES ovarian.
On to `COc1ccc([C@H]2C(C(=O)c3ccc(Cl)cc3)C3(N[C@@H]2c2ccccc2)C(=O)Nc2ccc(Br)cc23)cc1` (stereo partly specified), for which the growth in the test on RPMI-8226 leukemia is -10.6% (active); in the test with OVCAR-8 ovarian, 14.9%; in the test on OVCAR-5 ovarian, -20% (active); with OVCAR-4 ovarian it was 17.2%; with SK-OV-3 ovarian it was 22.6%; in the test with IGROV1 ovarian it was 7.23% (active). In addition, the growth with OVCAR-3 ovarian was -30.8% (active); in the test with HS 578T breast, -7.39% (active); with NCI/ADR-RES ovarian, -27.2% (active).
Consider `NC1=NC(c2ccccc2Cl)N=C(Nc2nn[nH]n2)N1` (stereo unspecified), for which the growth is 99.2% with RPMI-8226 leukemia; 102% in the test on OVCAR-8 ovarian; 118% in the test on OVCAR-5 ovarian; 99.8% in the test with OVCAR-4 ovarian; 123% in the test on SK-OV-3 ovarian; 115% with IGROV1 ovarian. In addition, the growth in the test with OVCAR-3 ovarian was 107%; with HS 578T breast, 103%; in the test on NCI/ADR-RES ovarian it was 104%.
On to `CC1(C)CC[C@]2(C(=O)Nc3ccccc3)CC[C@]3(C)C(=CC[C@@H]4[C@@]5(C)CC[C@H](N)C(C)(C)[C@@H]5CC[C@]43C)[C@H]2C1`, for which the growth with RPMI-8226 leukemia is 19.7%; with OVCAR-8 ovarian, -66.5% (active); in the test with OVCAR-5 ovarian, 84.4%; with OVCAR-4 ovarian, 76.8%; with SK-OV-3 ovarian, 96.5%; in the test with IGROV1 ovarian, 96%. Besides, the growth was 105% in the test on OVCAR-3 ovarian, 93.2% in the test on HS 578T breast and 66.5% in the test with NCI/ADR-RES ovarian.
On to `O=C(c1ccc(Cl)cc1)C1[C@H](c2ccccc2Br)[C@@H](c2ccccc2)NC12C(=O)Nc1ccc(Cl)cc12` (stereo partly specified), for which the growth in the test on RPMI-8226 leukemia was 10.8%; in the test on OVCAR-8 ovarian, 24.2%; in the test on OVCAR-5 ovarian it was 20.8%; in the test with OVCAR-4 ovarian, 27%; in the test with SK-OV-3 ovarian, 42.9%; in the test on IGROV1 ovarian, 17.7%. Further, the growth with OVCAR-3 ovarian was 4.76% (active); in the test on HS 578T breast, 27.6%; in the test with NCI/ADR-RES ovarian, -60.1% (active).
For the molecule `CC1(C)CC[C@]2(C(=O)NCCCNCCCCNCCCN)CC[C@]3(C)C(=CC[C@@H]4[C@@]5(C)Cc6c([nH]c7ccccc67)C(C)(C)[C@@H]5CC[C@]43C)[C@H]2C1`, the growth with RPMI-8226 leukemia was 68.3%; in the test with OVCAR-8 ovarian, 98.6%; in the test with OVCAR-5 ovarian, 91.1%; in the test with OVCAR-4 ovarian, 102%; in the test with SK-OV-3 ovarian, 66.6%; in the test on IGROV1 ovarian, 77.3%. The growth in the test with OVCAR-3 ovarian is 118%; in the test on HS 578T breast it was 93.6%; in the test on NCI/ADR-RES ovarian it was 93.2%.
As for `O=C(CS(=O)(=O)c1oc(-c2ccc(Cl)cc2)nc1S(=O)(=O)c1ccccc1)N1CCCC1`, the growth in the test with RPMI-8226 leukemia is -13.8% (active); in the test with OVCAR-8 ovarian it was -31.8% (active); in the test on OVCAR-5 ovarian, -51.4% (active); in the test on OVCAR-4 ovarian, -90.1% (active); with SK-OV-3 ovarian it was 97.9%; in the test with IGROV1 ovarian it was 74.4%. For the same molecule, the values for the growth in the test on OVCAR-3 ovarian, in the test with HS 578T breast and with NCI/ADR-RES ovarian were -90.1% (active), 60.2% and 9.98% (active), respectively.
Consider `COc1cc(NC(=O)c2cc(-c3ccc(F)cc3F)ccc2O)cc(OC)c1OC`, for which the growth is 12% in the test with RPMI-8226 leukemia; 48% in the test on OVCAR-8 ovarian; 111% with OVCAR-5 ovarian; 17.3% in the test with OVCAR-4 ovarian; 34.5% with SK-OV-3 ovarian; 38% in the test with IGROV1 ovarian. Besides, the growth was 26.1% in the test with OVCAR-3 ovarian, 26.1% with HS 578T breast and 41.5% with NCI/ADR-RES ovarian.
Consider `CC(=C(c1ccc(OCCN2CCCCCC2)cc1)c1ccc(OCCN2CCCCCC2)cc1)c1ccc(Cl)cc1`, for which the growth was -63.6% (active) with RPMI-8226 leukemia; -95.3% (active) in the test with OVCAR-8 ovarian; -100% (active) in the test on OVCAR-5 ovarian; -96.3% (active) in the test on OVCAR-4 ovarian; -100% (active) with SK-OV-3 ovarian; -94.1% (active) with IGROV1 ovarian. In addition, the growth is -92.6% (active) in the test on OVCAR-3 ovarian, -48% (active) in the test on HS 578T breast and -97.7% (active) with NCI/ADR-RES ovarian.
For `CC1=C(C(=O)OC(C)C)C(c2ccc(O)cc2)NC(=S)N1` (stereo unspecified), the growth in the test with RPMI-8226 leukemia is 95.7%; in the test on OVCAR-8 ovarian, 130%; in the test on OVCAR-5 ovarian, 116%; in the test on OVCAR-4 ovarian, 115%; in the test on SK-OV-3 ovarian it was 107%; with IGROV1 ovarian, 110%. In addition, the growth in the test with OVCAR-3 ovarian is 105%; with HS 578T breast it was 103%; in the test with NCI/ADR-RES ovarian, 97.5%.
Regarding `N[C@@H](CSSC[C@H](N)C(=O)Nc1ccc(OCC2CCCC2)cc1)C(=O)Nc1ccc(OCC2CCCC2)cc1`, the growth with RPMI-8226 leukemia was -57.3% (active); in the test on OVCAR-8 ovarian, -59.8% (active); with OVCAR-5 ovarian it was -100% (active); with OVCAR-4 ovarian, -96.9% (active); in the test on SK-OV-3 ovarian, -97.9% (active); in the test with IGROV1 ovarian, -92.1% (active). Moreover, the growth in the test with OVCAR-3 ovarian is -86.5% (active); with HS 578T breast, -61.7% (active); in the test on NCI/ADR-RES ovarian, -77.2% (active).
On to `Cc1nn(-c2ccccc2)c2ncn(CC(=O)N/N=C/c3c[nH]c4ccccc34)c(=O)c12`, for which the growth is 73.2% in the test on RPMI-8226 leukemia; 89.1% in the test on OVCAR-8 ovarian; 103% in the test with OVCAR-5 ovarian; 83.2% in the test with OVCAR-4 ovarian; 106% in the test with SK-OV-3 ovarian; 106% with IGROV1 ovarian. Besides, the results for the growth in the test with OVCAR-3 ovarian, in the test with HS 578T breast and in the test with NCI/ADR-RES ovarian were 84.3%, 72.7% and 101%, respectively.
In the case of `Cc1cc(C)cc(Oc2cccc(-c3c(C)nnn3C3CCN(CCN(C)C)CC3)n2)c1`, the growth is -12.1% (active) with RPMI-8226 leukemia; 35.9% with OVCAR-8 ovarian; 58% in the test on OVCAR-5 ovarian; 38.9% in the test on OVCAR-4 ovarian; 9.31% (active) in the test with SK-OV-3 ovarian; 36.2% with IGROV1 ovarian. Moreover, the growth in the test with OVCAR-3 ovarian was 38%; in the test with HS 578T breast it was 5.31% (active); in the test on NCI/ADR-RES ovarian, 32.4%.
Take `CC(=O)NNc1ccc2nnc(-c3ccc(Br)cc3)n2n1`: the growth was 91.7% in the test with RPMI-8226 leukemia; 105% in the test on OVCAR-8 ovarian; 102% in the test with OVCAR-5 ovarian; 99.4% in the test with OVCAR-4 ovarian; 81.2% in the test on SK-OV-3 ovarian; 105% in the test with IGROV1 ovarian. Also, the growth in the test on OVCAR-3 ovarian is 104%; with HS 578T breast it was 102%; with NCI/ADR-RES ovarian, 101%.
